Inconclusive results are not listed. Values without a mark were called inactive. Calls follow the shape of the dose curve; as a rule, active = well fitted inhibition curve with a large enough effect; inconclusive = small, poorly fitted or top-dose-only effect; inactive = flat fitted curve, though single readings scatter.
Experiment: qHTS to identify inhibitors of the type 1 interferon - major histocompatibility complex class I in skeletal muscle: primary screen against the NCATS LOPAC collection (AID 1347405);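 also: human myoblasts with HiBiT tag on endogenous HLA-B stimulated by IFN-beta; lytic HiBiT luminescence reporting HLA-B protein level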
Conditions: iHSKM muscle cells, IFN-b-induced MHC-I HiBiT luminescence, 24 h; series mostly up to 45.9 µM; activity change, negative = inhibition: at the top concentration
Procedure, shortened: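 IFN-beta-stimulated (4 ng/ml) HLA-B HiBiT knock-in myoblasts, compound-treated 24 hrs up to 46 uM final; signal via LgBiT complementation and furimazine luminescence.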
For `COC(=O)[C@H]1[C@H]2C[C@H]3c4[nH]c5ccccc5c4CCN3C[C@H]2CC[C@@H]1O`, the “activity change, negative = inhibition” value was 0.874%.
With `CNCCC(Oc1ccccc1C)c1ccccc1` (stereo not drawn) the “activity change, negative = inhibition” value was -16.6%.
For `O=C1CCC(c2ccc(-n3ccnc3)cc2)=NN1`, the “activity change, negative = inhibition” value was -12.8%.
With `N[C@@H](Cc1cnc[nH]1)C(=O)O` the “activity change, negative = inhibition” value was -3.48%.
With `CC1(C)CCC(NC(=O)[C@@H](N)CCC(=O)O)CC1` the “activity change, negative = inhibition” value was 0.949%.
For `CC[C@H](C)C(=O)O[C@H]1CCC=C2C=C[C@H](C)[C@H](CC[C@@H]3C[C@@H](O)CC(=O)O3)[C@H]21`, the “activity change, negative = inhibition” value was -23.6%.
For `Nc1cc(Cl)c(NC2=NCCN2)c(Cl)c1`, the “activity change, negative = inhibition” value was 6.66%.
In the case of `N[C@H](CO)C(=O)O`, the “activity change, negative = inhibition” value is reported as -2.65%.
In the case of `C[N+]1(CCCCC[N+]2(C)CCCC2)CCCC1`, the “activity change, negative = inhibition” value is reported as -2.35%.
In the case of `Oc1ccc(O)cc1`, the “activity change, negative = inhibition” value is reported as -4.76%.
For `CC(CCc1ccccc1)NCC(O)c1ccc(O)c(C(N)=O)c1` (stereo not drawn), the “activity change, negative = inhibition” value was 9.06%.
In the case of `CCCn1c(=O)[nH]c(=O)c2[nH]cnc21`, the “activity change, negative = inhibition” value is reported as -11%.
With `C1CCc2nnnn2CC1` the “activity change, negative = inhibition” value was -6.9%.
In the case of `CC(=O)O[C@H]1C[C@@H]2CC[C@@H]3[C@H](CC[C@@]4(C)[C@H]3C[C@H]([N+]3(C)CCCCC3)[C@@H]4OC(C)=O)[C@@]2(C)C[C@@H]1[N+]1(C)CCCCC1`, the “activity change, negative = inhibition” value is reported as -2.41%.
In the case of `CCC(NC(C)C)C(O)c1ccc(O)c(O)c1` (stereo not drawn), the “activity change, negative = inhibition” value is reported as -4.36%.
For `O=C(O)c1cc2cc(Cc3cccnc3)ccc2o1`, the “activity change, negative = inhibition” value was 3.68%.
For `CC(C)COC(=O)OCN1C(=O)CN(CCN2CC(=O)N(COC(=O)OCC(C)C)C(=O)C2)CC1=O`, the “activity change, negative = inhibition” value was 5.62%.
In the case of `CN1C2CCC1CC(OC(=O)c1c[nH]c3ccccc13)C2` (stereo not drawn), the “activity change, negative = inhibition” value is reported as -13.1%.
In the case of `CCCC1O[C@@H]2C[C@H]3[C@@H]4CCC5=CC(=O)C=C[C@]5(C)[C@H]4[C@@H](O)C[C@]3(C)[C@]2(C(=O)CO)O1` (stereo partly drawn), the “activity change, negative = inhibition” value is reported as -21.9%.

Experiment: qHTS to identify inhibitors of the type 1 interferon - major histocompatibility complex class I in skeletal muscle: primary screen against the NCATS Pharmaceutical Collection (AID 1347407);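 also: luminescence of HiBiT knocked into endogenous HLA-B as interferon-induced MHC class I level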
Conditions: human skeletal muscle cells, IFN-b-induced MHC-I HiBiT luminescence, 24 h; series mostly up to 45.9 µM; activity change, negative = inhibition: at the top concentration
Procedure, shortened: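 Cells were seeded with 4 ng/ml IFN-beta, incubated 1 h, then dosed with compounds over eight 1:5 steps up to 46 uM final. After 24 h at 37 C, HiBiT lytic reagent was added and luminescence read after 10 min lysis in the dark.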
For `Nc1nc2ncc(CNc3ccc(C(=O)N[C@@H](CCC(=O)O)C(=O)O)cc3)nc2c(=O)[nH]1`, the “activity change, negative = inhibition” value was 12%.
With `CN1CCC[C@@H]1c1cccnc1` the “activity change, negative = inhibition” value was -2.34%.
For `Cc1cccn2c(=O)c(-c3nnn[nH]3)cnc12`, the “activity change, negative = inhibition” value was -7.33% [at 19 µM].
With `Cc1ccc(O)c2ncccc12` the “activity change, negative = inhibition” value was -12.5%.
With `Cc1ccccc1C(=O)Nc1ccc(C(=O)N2CCCC(N(C)C)c3ccccc32)cc1` (stereo not drawn) the “activity change, negative = inhibition” value was 2.48%.
In the case of `O=C(N/N=C/c1ccccc1O)c1ccncc1`, the “activity change, negative = inhibition” value is reported as -29.2%.
For `CC(O)(P(=O)(O)O)P(=O)(O)O`, the “activity change, negative = inhibition” value was 1.69%.
In the case of `CC1(C)O[C@@H]2C[C@H]3[C@@H]4C[C@H](F)C5=CC(=O)CC[C@]5(C)[C@H]4[C@@H](O)C[C@]3(C)[C@]2(C(=O)CO)O1`, the “activity change, negative = inhibition” value is reported as -10%.
With `CCCCCCC[N+](CC)(CC)CCCCc1ccc(Cl)cc1` the “activity change, negative = inhibition” value was -7.04%.
In the case of `O=C(OCC(O)CO)c1ccccc1Nc1ccnc2cc(Cl)ccc12` (stereo not drawn), the “activity change, negative = inhibition” value is reported as -29.9%.
With `CCN(CCCc1ccccc1)CCCc1ccccc1` the “activity change, negative = inhibition” value was -10.3%.
For `CC(=O)Oc1ccc(C(=C2CCCCC2)c2ccc(OC(C)=O)cc2)cc1`, the “activity change, negative = inhibition” value was 19.5%.
In the case of `CN(C)CCOc1ccccc1Cc1ccccc1`, the “activity change, negative = inhibition” value is reported as -0.569%.
For `CC(=O)[C@H]1CC[C@H]2[C@@H]3C[C@H](C)C4=CC(=O)CC[C@]4(C)[C@H]3[C@@H](O)C[C@]12C`, the “activity change, negative = inhibition” value was -27.1%.
% is scaled to controls: 0 for no effect and ±100 for the full control effect.
